# VACV Venus inh – qHTS for Stage-Specific Inhibitors of Vaccinia Orthopoxvirus: Venus Reporter Primary qHTS; Vaccinia virus Venus reporter expression, fluorescence; Potency, µM (titrated, usually from 36.5 µM), without a hit: at the highest dose activity change, negative = inhibition, actives largely listed as inhibitors; 330,000 compounds, 0.46% hits; calls by dose curve; tested in A549 cells; further: nearly all actives have a fitted effect of over 30% in size
# FMDV antiviral – High Throughput Screening for Foot and Mouth Disease Virus Antivirals | FMDV antiviral cell-based qHTS | Potency, µM (series often up to 57.9 µM), inactives show top-dose activity change, negative = inhibition, hits mostly inhibitors | 410,000 compounds, 1.2% hits | AID 1159524, 2015; calls by dose curve; tested in HEK293T cells; further: read-out not given here; nearly all actives have a fitted effect of over 45% in size
# HCV inh – qHTS Assay for Inhibitors of Hepatitis C Virus (HCV); Huh7.5.1 HCVcc-Cre infection, luciferase reporter, 44 h; Potency, µM (titrated, usually from 41.8 µM), inactives show top-dose activity change, negative = inhibition, hits mostly inhibitors; 340,000 compounds, 3.4% hits; active means well fitted inhibition curve with a large enough effect; inconclusive means small, poorly fitted or top-dose-only effect, or another doubt; inactive means no such curve, though single readings can be large or run the other way
#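 Reporter virus HCVcc-Cre (~0.5 moi) infects cells exposed to compound; seeding density 1,000 cells/well with 4 h settling beforehand. Luminescence, 15 sec read, taken 44 h post-infection following a 15 min RT substrate incubation.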
# LASV entry inh – qHTS for Inhibitors of binding or entry into cells for Lassa Virus | Lassa virus pseudotype entry inhibition, cell reporter | 300,000 compounds, 1.2% hits | Potency, µM (series often up to 37.9 µM), for the others: top-dose activity change, negative = inhibition, most hits filed as inhibitors; calls by dose curve; tested in HEK293 cells; further: nearly all actives have a fitted effect of over 50% in size
# VACV mCherry inh – qHTS for Stage-Specific Inhibitors of Vaccinia Orthopoxvirus: mCherry Reporter Primary qHTS; AID 720579, 2013; Potency, µM (titrated, usually from 36.5 µM), for inactives: at the top dose activity change, negative = inhibition, usual class: inhibitors; 310,000 compounds, 0.63% hits; Vaccinia virus mCherry reporter infection, fluorescence; calls by dose curve; tested in A549 cells; further: nearly all actives have a fitted effect of over 35% in size
# Marburg entry inh – qHTS for inhibitors of binding or entry into cells for Marburg Virus | Marburg virus pseudotyped entry inhibition, cell reporter | Potency, µM (series often up to 37.8 µM), for the others: at the highest dose activity change, negative = inhibition, hits mostly inhibitors | 300,000 compounds, 1.8% hits; calls by dose curve; tested in HEK293 cells
# * marks the source's active call; other numbers are inactive results; i = inactive; ? = inconclusive; . = not tested or not shown; [ ] = dose if it differs, or a comment. An excerpt weighted towards active compounds, which were near 5.3% of everything screened. On the % scale 0 is the no-effect control and ±100 the full control effect; potency means the concentration at half of the fitted maximal effect.
SMILES,VACV Venus inh,FMDV antiviral,HCV inh,LASV entry inh,VACV mCherry inh,Marburg entry inh
O=C(/C=C/c1ccc2c(c1)OCO2)NCc1ccco1,-19%,21%,-5%,10µM*,i,-2%
NNC(=O)/C(=N/Nc1ccccc1)S(=O)(=O)c1ccc(Cl)cc1,-29%,-22%,10µM*,16µM*,?,?
Cc1noc(C)c1CSCC(=O)N1CCN(c2ccc(F)cc2)CC1,-25%,?,?,-15%,?,?
CCOC(=O)N1CCC(NC(=O)C2CCCN(Cc3nc(-c4cccc(Cl)c4)oc3C)C2)CC1 (stereo not given),?,14µM*,5.6µM*,.,?,.
Cc1ccc(-c2cc(C(=O)NCc3cnn(C)c3C)c3cc(Br)ccc3n2)cc1,-15%,2%,?,13%[46.1 µM],-24%,18%[46.1 µM]
COc1ccc(/C=c2/sc3n(c2=O)C(c2ccccc2OC)C2=C(N=3)c3ccccc3CC2)cc1O (stereo not given),.,-11%,?,-25%,.,23µM*
CC1=NN(c2nc(-c3ccc(C)cc3)cs2)C(=O)C1N=Nc1cccc(O)c1 (stereo not given),8%,-27%,-20%,3%,-5%,?
COc1ccc2[nH]c3c(c2c1)CCN1C(=O)C(CC(=O)NC/C=C(\C)CCC=C(C)C)C[C@H](C(=O)N(C(C)C)C(C)C)[C@@]31C (stereo not given in full),?,-9%,6.3µM*,.,-20%,-6%
NC(N)=NN=C1CCC(c2ccccc2)CC1 (stereo not given),-6%,7.1µM*,-5%,-8%[46.1 µM],-27%,14%[46.1 µM]
O=C(CCc1ccncc1)NC1CCCc2c1cnn2-c1ccc(F)cc1F (stereo not given),-12%,?,13µM*,-21%[46.1 µM],-4%,?
COC(=O)[C@@H]1C[C@@]23C(=NN=C(SC)C2Nc2ccccc23)N1C(C)=O (stereo not given in full),.,.,.,.,.,-23%[14.2 µM]
CCN1C(=O)[C@H]2[C@@H](c3ccc(-c4ccc5c(c4)OCO5)c(OC)c3)N[C@@](C)(C(=O)OC)[C@H]2C1=O,-11%,-19%,3.2µM*,.,i,.
CCOCCCn1c(=S)[nH]c2cc(C(=O)NCCN(CC)CC)ccc2c1=O,.,-13%,13µM*,-8%,.,?
NC(=O)[C@@H]1CCCN1C(=O)CC1(c2cccc(F)c2)CC(=O)N(C2CCCC2)C1=O (stereo not given in full),2%,-14%,.,.,-4%,.
COc1ccc(C(=O)Nc2ccc(C)c(S(=O)(=O)N3CCCCCC3)c2)cc1,?,20µM*,32µM*,?,?,?
COc1cc(C(=O)Oc2c(CN3CCOCC3)cc(Cl)c3cccnc23)cc(OC)c1OC,?,?,?,.,?,-2%
O=C1c2ccccc2C(O)(C2N=CC=N2)N1CCc1ccccc1 (stereo not given),.,.,.,.,.,10%
O=C1c2ccccc2C(=O)c2c1cccc2N1CCOCC1,-5%,2%,22µM*,-12%,-19%,9%
COC(=O)NCC(c1cccnc1)N1CCN(c2ccccc2F)CC1 (stereo not given),3%,-19%,8%,.,-17%,.
Cc1ccc(C(=O)N(c2ccccc2)C2CC(C)N(C(=O)c3ccco3)c3ccccc32)cc1 (stereo not given),?,-9%,11µM*,-24%,?,?
CCSc1nc2ccccc2n1C(=O)/C=C\c1ccc(OC)c(OC)c1,?,13µM*,14µM*,?,13µM*,13µM*
Cc1cccc(NC(=O)CSc2nc(=O)n(CCN3CCOCC3)c3c2CCC3)c1C,-10%[7.34 µM],-16%,.,-3%[46.1 µM],-10%[7.34 µM],.
CCn1c(=O)c(CCC(=O)NCCN2CCOCC2)c(C)c2c(C)nn(-c3cccc(C)c3)c21,-21%[7.34 µM],-15%,-24%,.,i[7.34 µM],.
CCOc1ccccc1CNC(=O)Cn1ccc2cc(S(=O)(=O)N3CCCC3)ccc21,-5%,-10%,?,-16%[46.1 µM],i,-18%[46.1 µM]
Clc1ccc2c(c1)CNc1c(ncnc1N1CCOCC1)O2,10µM*,?,?,-14%,.,-1%
SMILES,VACV Venus inh,FMDV antiviral,HCV inh,LASV entry inh,VACV mCherry inh,Marburg entry inh
Cc1ccc2nc(SCc3nc4cc(Cl)ccc4c(=O)[nH]3)[nH]c2c1,-1%,-23%,?,1%,6%,-10%[46.1 µM]
O=C(CN1CCCC1)Nc1ccc(Oc2ccc(NC(=O)CN3CCCC3)cc2)cc1,-7%,-14%,?,13µM*,i,2.1µM*
CC1Cc2ccccc2N1c1nc(C2CC2)nc2c1nnn2Cc1ccccc1 (stereo not given),-13%,-10%,4%,-8%,.,0%
O=C(Nc1ccc(N2CCCCC2)cc1)c1ccc2ccccc2n1,.,-7%,10µM*,.,.,.
CC12C=C(C=CCCc3ccco3)C(C)(C1)C(CCc1ccco1)CC2=O (stereo not given),.,.,.,.,.,-6%[14.2 µM]
COc1ccc(C(=O)/C=C2\Sc3ccccc3N2C)cc1,-8%,-5%,10µM*,?,-25%,?
O=C(/C=C/c1ccc([N+](=O)[O-])s1)N1CCN(c2ccccc2)CC1,.,-24%,?,.,.,.
CCOc1ncccc1C(=O)NNC(=O)CSc1ccc(Cl)cc1,.,0%,-21%,.,.,.
O=C(/C=C/c1ccc2c(c1)OCO2)c1c(O)n(CCC2=CCCCC2)c(=O)[nH]c1=O,-8%,?,14%,-12%,i,2%
CCOC(=O)c1cc(C)n(Cc2ccc(OCC)c(OC)c2)c1C,.,?,11µM*,-18%,.,-24%
CCCCc1ccc(-c2nc(-c3ccncc3)no2)cc1,-4%,-43%,20%,1%,.,26%[46.1 µM]
Cc1cc(C)c[n+](C2=C([O-])c3ccccc3C(=O)/C2=N\S(=O)(=O)c2cccs2)c1,.,40µM*,?,.,.,.
CCN(CC)CCOC(=O)c1ccc(Nc2c3c(nc4ccccc24)CCC3)cc1,-3%,-19%,.,?,i,?
CCOc1ccccc1NC(=O)C(=O)NCC(c1cccnc1)N1CCN(c2ccccc2)CC1 (stereo not given),-15%,?,.,-27%[46.1 µM],?,.
CCc1ccc(NC(=O)Cn2ncc3c(C)n(Cc4cccc(Cl)c4)c(C)c3c2=O)cc1,-29%,-4%,.,?,-23%,?
Cc1cccc(-c2nc(CN3CCCC(C(=O)NCc4ccc(Cl)cc4)C3)c(C)o2)c1 (stereo not given),-9%,?,.,-27%[46.1 µM],-5%,7%[46.1 µM]
COc1cccc(CNC(=O)Cn2ccc3cc(S(=O)(=O)N4CCCCCC4)ccc32)c1,.,-15%,13µM*,.,.,.
CC(C)Cn1c(=O)c2ccccc2n2c(CCC(=O)NC(C)c3ccccc3)nnc12 (stereo not given),-12%,-9%,.,.,-16%,-8%[46.1 µM]
COc1cc2c(oc(=O)c3cc(C)cc(OC)c32)c2c(C3OC(C)C(O)C(C)(O)C3O)ccc(O)c12 (stereo not given),?,0%,?,?,?,?
